SARS PLP yeast: qHTS of Yeast-based Assay for SARS-CoV PLP; Potency, µM (series often up to 32.9 µM), inactives show at the top dose activity, positive = growth rescue, hits mostly activators; 330,000 tested, 0.19% active; AID 485353, 2010; S. cerevisiae expressing SARS-CoV PLpro, growth rescue; further: potency means the concentration at half of the fitted maximal effect; 0% is about no effect; nearly all actives have a fitted effect of over 55% in size
Cycloheximide cs: Cycloheximide Counterscreen for Small Molecule Inhibitors of Shiga Toxin. cell reporter, cycloheximide protein synthesis inhibition counterscreen. max response, %. 300,000 tested, 12% active. AID 2314, 2010; in the data active means max response mostly above about 13%, no sharp cut-off; inactive means mostly below about 14%; further: read at 38.3 µM for the half of the compounds with a filed dose; 0% is about no effect
Pf growth 48h: Primary qHTS for delayed death inhibitors of the malarial parasite plastid, 48 hour incubation. P. falciparum luciferase growth in erythrocytes, 48 h. Potency, µM (doses to about 28.7 µM), for the others: at the highest dose activity change, negative = inhibition, actives largely listed as inhibitors. 310,000 tested, 5.9% active. AID 504832, 2011; active means well fitted inhibition curve with a large enough effect; inconclusive means small, poorly fitted or top-dose-only effect, or another doubt; inactive means no such curve, though single readings can be large or run the other way; further: potency means the concentration at half of the fitted maximal effect; on the % scale 0 is the no-effect control and ±100 the full control effect
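Luciferase-expressing parasites in RBCs, 2% Hct / 0.1% parasitemia final; RPMI 1640 + 0.5% Albumax; 37 C, 5% CO2, one generation; luminescence read-out, lower signal = inhibition.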
Pf growth 96h: Primary qHTS for delayed death inhibitors of the malarial parasite plastid, 96 hour incubation; 320,000 tested, 6.9% active; AID 504834, 2011; Potency, µM (series often up to 28.7 µM), for inactives: at the top dose activity change, negative = inhibition, usual class: inhibitors; P. falciparum luciferase reporter growth, 96 h; active means well fitted inhibition curve with a large enough effect; inconclusive means small, poorly fitted or top-dose-only effect, or another doubt; inactive means no such curve, though single readings can be large or run the other way; further: potency means the concentration at half of the fitted maximal effect; on the % scale 0 is the no-effect control and ±100 the full control effect
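Compounds incubated with erythrocytes infected by luciferase-expressing P. falciparum (2% hematocrit, 0.05% parasitemia final) for 96 hours, 37 C in 5% CO2. Growth inhibition scored as decreased luciferase luminescence.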
Shiga inhibitor: A qHTS for Small Molecule Inhibitors of Shiga Toxin; 290,000 tested, 9.2% active; Vero cells, Shiga toxin protein synthesis inhibition reporter; AID 2315, 2010; inhibition, % at 38.7 µM; in the data active means inhibition mostly above about 28%, no sharp cut-off; inactive means mostly below about 43%; further: 0% is about no effect
NS1 function inh: qHTS Assay for Inhibitors of Influenza NS1 Protein Function; 270,000 tested, 0.4% active; AID 2326, 2010; Potency, µM (doses to about 46.1 µM), for inactives: at the top dose activity, positive = more growth; further: potency means the concentration at half of the fitted maximal effect; actives are rising curves; nearly all actives have a fitted effect of over 50% in size
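S. cerevisiae expressing influenza A NS1, grown in glucose, washed, then diluted 1:100 into pH 6.0 -URA galactose medium with 23 nl compound. Growth recovery read as OD600; NS1-free strain serves as control.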
Numbers without * were called inactive; i = inactive; ? = inconclusive; · = not tested or not shown; [ ] = dose if it differs, or a comment. Shown are actives, neighbours in structure and some others; about 21% of the full set was active somewhere. Unless noted, the call rests on the fitted dose curve.

SMILES	SARS PLP yeast	Cycloheximide cs	Pf growth 48h	Pf growth 96h	Shiga inhibitor	NS1 function inh
Cc1ccc(NC2CCCN(C(=O)c3cn4cccc(C)c4n3)C2)cc1C (stereo not given)	-4.6%	-2.4	8.3%	4.15µM*	-7.6	6.3%
COc1ccc(NC(=S)N2CCC(C(=O)c3ccc(OC)cc3)CC2)cc1	-1.5%	-0.2	0.0%	-0.9%	2.7	14.8%
Cc1onc(-c2ccccc2)c1C(=O)N1CCN(C/C=C/c2ccccc2)CC1	-4.4%	-8.1	·	2.08µM*	-15.8	-35.3%
CCN1CCN(c2cc(C)c3cc(NC(=O)CCC(=O)Nc4ccc(OC)cc4OC)ccc3n2)CC1	1.4%	-4.2	13.1µM*	?	-10.9	-0.8%
CCOC(=O)N1CCC(n2c(SCC(=O)NCc3ccccc3)nc3ccccc3c2=O)CC1	4.3%	-4.2	?	?	-15.4	-35.5%
O=C(CN1CCN(S(=O)(=O)c2ccc3c(c2)OCCO3)CC1)Nc1cccc(F)c1	-7.0%	·	-13.8%	-14.5%	·	·
CCC(C(=O)Nc1ccc(C)cc1)c1ccccc1 (stereo not given)	-1.4%	-3.2	-2.4%[5.75 µM]	37.4%	-6.6	·
CCOC(=O)c1cc2c(nc1N)CC(C)(CC)OC2 (stereo not given)	4.3%	48.6*	121.2%	·	116.5*	-4.6%
Cc1cc(=O)n(C2CCS(=O)(=O)C2)[nH]1 (stereo not given)	0.1%	-1.0	44.0%	37.8%	-10.6	3.3%
Nc1cccc(-n2nnnc2CN2CCOCC2)c1	12.6%	-0.4	-0.1%	10.4µM*	12.2	6.9%
NC(=O)c1cc([N+](=O)[O-])ccc1NCc1cccc2ccccc12	-0.3%	·	?	?	·	·
Cc1cc(C(=O)Nc2ccccc2N2CCCCC2)no1	-0.6%	0.8	4.2%	-2.7%	-4.4	-12.7%
COc1ccc(CN(C)C(=O)c2ccncc2)c(OC)c1	-3.7%	0.5	7.2%	27.9%	4.7	9.0%
COc1ccc(-n2c(SCC(=O)Nc3ncc(Cl)cc3Cl)nc3ccccc32)cc1	-1.4%	-5.8	?	?	17.3	·
O=C(Nc1nccs1)c1ccc(-c2ccccc2[N+](=O)[O-])o1	-9.9%	54.4*	110.4%	26.8%	105.7*	-26.5%
O=C(N/N=C/c1ccco1)c1ccc(Br)o1	-0.2%	25.1*	7.7%	51.1%	67.0*	-12.7%
COc1ccc(CN2CCSCC2)c(C)c1C	-3.5%	-2.9	-2.0%	8.28µM*	-2.7	-11.0%
CCn1nnc(NC(=O)c2ccc([N+](=O)[O-])o2)n1	-0.8%	18.8	19.6%[5.75 µM]	i	6.1	·
O=C(NCCNCCO)C1(C(F)(F)F)CC(CCc2ccccc2)CCCO1 (stereo not given)	·	-2.8	·	·	-3.3	·
COc1ccc(OC)c(NC(=O)c2ccc(NC(C)=O)cc2)c1	0.8%	8.7	0.0%	9.0%	-9.5	-14.0%
CC(C)Oc1ccc(CNC(=O)Cn2c(=O)c3cccn3c3cccnc32)cc1	-3.6%	-2.0	17.0%	14.7µM*	-1.6	-0.5%
S=C(Nc1ccc(N2CCOCC2)cc1)Nc1ccc2snnc2c1	-4.7%	22.3	9.0%	45.4%	13.9	·
COc1ccccc1NS(=O)(=O)c1cc(NC(=O)c2cccc(S(=O)(=O)N(C)C)c2)ccc1N1CCOCC1	0.8%	·	2.33µM*	1.47µM*	·	·
CCOC(=O)N1CCC(n2c(SCC(=O)Nc3ccccc3OC)nc3ccccc3c2=O)CC1	0.1%	-3.3	10.4µM*	-4.0%	-5.4	4.5%
CCN1C(=O)C(CC(=O)Nc2ccc(OC)cc2)N(Cc2ccc(OC)c(OC)c2)C1=S (stereo not given)	0.2%	0.3	10.4µM*	?	-6.7	0.0%
SMILES	SARS PLP yeast	Cycloheximide cs	Pf growth 48h	Pf growth 96h	Shiga inhibitor	NS1 function inh
COc1cnn(-c2ccc(Br)cc2)c(=O)c1SCc1ccccc1	-2.3%	49.3*	14.4%	22.2%	129.5*	-9.1%
CCOC(=O)c1cc2c(nc1N)CC(C)(C)OC2	-19.2%	13.5	28.9%	?	15.7	-0.9%
COc1ccc(OC)c(NC(=O)c2ccc(OC3CSC3)cc2)c1	-0.6%	20.6*	11.5%	-6.0%	28.2	·
Cc1nonc1C(=O)N/N=C/c1ccc([N+](=O)[O-])o1	-1.0%	45.9*	?	?	88.4*	·
O=C(Cn1nc2ccccc2n1)N/N=C/c1cc([N+](=O)[O-])ccc1O	-4.8%	-1.5	4.65µM*	?	-4.7	·
CC(C)(C)c1ccc(-c2n[nH]c(=S)n2-c2ccccc2)cc1	-4.1%	0.6	310.2%	2.94µM*	-12.9	16.0%
COc1ccc(C2=Nn3c(nnc3-c3ccc(OC)c(OC)c3)SC2)cc1	·	-0.6	·	·	-8.5	·
Nc1nc(N2CCN(C(=O)c3ccco3)CC2)nc2ccccc12	-13.2%	28.0*	?	-6.4%	67.1*	5.0%
O=C(CCC(=O)Nc1cc(C(F)(F)F)ccc1Cl)N/N=C\c1cc([N+](=O)[O-])ccc1O	10.6%	-3.3	13.1µM*	265.9%	-6.4	-5.8%
CC(=O)N1c2ccccc2C(=O)OC1c1cccnc1 (stereo not given)	13.1%	-1.1	?	32.9%	-4.6	1.8%
CCCOCn1cc(F)c(=O)[nH]c1=O	-3.4%	4.3	?	5.22µM*	-9.5	-0.2%
COC(=O)c1ccc(Nc2nc(C)cc(C)n2)cc1	5.3%	6.4	2.8%	59.9%	15.0	-34.8%
CC(=O)c1ccc(NC(=O)C[n+]2cccc(C)c2)cc1	-10.8%	0.8	-14.4%	?	-4.8	13.6%
Cc1ccc(-c2cnn(-c3cccc([N+](=O)[O-])c3)c2N)cc1	-2.4%	46.0*	202.1%	99.7%	102.7*	-7.9%
CCCc1cc(C(=O)Cc2ccc(C(=O)OCC)o2)c(O)cc1O	-26.0%	-3.3	11.7µM*	11.7µM*	-12.2	-83.8%
CCc1ccc(-c2cc3c(=O)n(CC(=O)N4CCCCCC4)nc(C)n3n2)cc1	1.0%	1.9	2.5%	-2.9%	1.9	8.1%
CCn1c(SCC(=O)Nc2nccs2)nnc1-c1ccccn1	3.6%	9.4	4.7%	?	-30.8	-2.0%
COc1ccc(NC(=O)C(Sc2ccccc2)c2ccccc2)c(OC)c1 (stereo not given)	3.4%	0.7	-24.2%	2.62µM*	-4.1	-3.8%
COc1ccc(C(=O)NC2CCSc3ccccc32)cc1S(=O)(=O)N1CCOCC1 (stereo not given)	-1.7%	·	11.7µM*	?	·	·
